Reference: ChEMBL document CHEMBL3433997, “St. Jude Leishmania screening dataset” (2016)

How the values were obtained:
Assay type in all cases: functional
[1] = target: Solute carrier family 2, facilitated glucose transporter member 1 (Homo sapiens) (UniProt P11166); assay: ST_JUDE_LEISH: Cytotoxicity at 2uM final concentration against transgenic Leishmania Mexicana promastigotes LmGLUT1 that are glucose transport deficient and complemented with the human glucose transporter GLUT1. Activity is measured by DNA content using SYBR green in vitro
Chain of Solute carrier family 2, facilitated glucose transporter member 1 (Homo sapiens) (P11166 whole entry): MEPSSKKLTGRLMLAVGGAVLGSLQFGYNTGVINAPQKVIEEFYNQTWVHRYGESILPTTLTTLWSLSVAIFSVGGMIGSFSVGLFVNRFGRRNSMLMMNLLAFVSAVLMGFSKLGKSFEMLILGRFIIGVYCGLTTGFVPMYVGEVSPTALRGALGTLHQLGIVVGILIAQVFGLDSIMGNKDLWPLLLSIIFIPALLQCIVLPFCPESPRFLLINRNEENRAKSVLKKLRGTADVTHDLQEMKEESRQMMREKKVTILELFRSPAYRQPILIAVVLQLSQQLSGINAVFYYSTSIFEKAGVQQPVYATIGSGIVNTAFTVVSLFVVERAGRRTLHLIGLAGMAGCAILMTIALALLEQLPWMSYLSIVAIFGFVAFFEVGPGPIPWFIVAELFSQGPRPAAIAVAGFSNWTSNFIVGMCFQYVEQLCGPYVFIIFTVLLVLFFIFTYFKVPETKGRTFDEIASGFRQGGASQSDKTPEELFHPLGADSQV

[2] = target: Hexose transporter 1 (Plasmodium falciparum) (UniProt O97467); assay: ST_JUDE_LEISH: Cytotoxicity at 2uM final concentration against transgenic Leishmania Mexicana promastigotes LmPfHT that are glucose transport deficient and complemented with the Plasmodium falciparum hexose transporter. Activity is measured by DNA content using SYBR green in vitro
[3] = target: Glucose transporter (Leishmania mexicana) (UniProt O61059); assay: ST_JUDE_LEISH: Cytotoxicity at 2uM final concentration against transgenic Leishmania Mexicana promastigotes LmGT2 that are glucose transport deficient and complemented with the L. Mexicana glucose transporter 2. Activity is measured by DNA content using SYBR green in vitro

SMILES | inhibition [1] [%] | inhibition [2] [%] | inhibition [3] [%]
COC(=O)c1cccc(CNCc2ccc(-c3cccc(-c4nc5ccccc5[nH]4)c3)cc2)c1 | -2.56 | -1.88 | 0
O=C1COc2ccc3ccccc3c21 | -2.29 | 0.78 | -0.4
CCCCOc1cc2ncc(C(=O)OCC)c(O)c2cc1OCCCC | 0.09 | 0.46 | -3.15
O=C(Nc1cccc(CN2CCCN(Cc3cccc(O)c3)CC2)c1)c1ccc2ccccc2c1 | 1.01 | 1.53 | -2.82
COc1ccc(CON2C(=N)N=C(N)NC2(C)C)cc1OC | -1.03 | -1.38 | -0.13
CS(=O)(=O)c1ccc(CNCc2ccc(-c3ccc(-c4nc5cc(C(F)(F)F)ccc5[nH]4)s3)cc2)cc1 | 12 | 10.7 | 9.87
CC(C)N1CCN(CCCNc2c3ccccc3nc3ccccc23)CC1 | 40.1 | 58 | 19
COc1ccc2c(NN=Cc3cccc(C)n3)ccnc2c1 | 4.32 | 5.22 | 5.4
NC(=O)C1CCN(Cc2ccc(-c3ccc(-c4nc5cc(C(F)(F)F)ccc5[nH]4)cc3)cc2)CC1 | 4.65 | 2.32 | 3.93
COC(=O)c1cccc(CNCc2ccc(-c3cccc(-c4nc5cc(C(F)(F)F)ccc5[nH]4)c3)cc2)c1 | 11.9 | 11 | 11.5
COc1ccc(S(=O)(=O)N2CCOCC2)cc1NC(=O)c1cc2ccccc2o1 | 2.09 | 3.19 | 1.69
CCCc1cn2c3c(cc(C(=O)N[C@@H](Cc4ccccc4)[C@H](O)CNC4CCCCC4)cc13)N(C)S(=O)(=O)CC2 | 1.94 | 2.85 | 1.49
CN1CCCc2ccc(NC(=O)Nc3ccc(-c4ccccc4)cc3)cc2C1 | -3.44 | 0.82 | -0.14
